Binding signal data for 9 sequences are collected here from paper PMC8384837, “Expanding the binding specificity for RNA recognition by a PUF domain”.

Assay in all cases: yeast three-hybrid, YBZ-1, SC-Leu-His + 0.5 mM 3-AT, 4 days
Common to all, as to conditions: tags: N-Gal4 AD-HA kept; label: inside an RPR1-promoter hybrid RNA with tandem MS2 sites; ssRNA

One experiment has as its target PUM1 PUF domain R1-RHV (Homo sapiens, UniProt Q14671 828-1176, S863R;R864H;Q867V). The gist of the method: (§1)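 Repeat regions from input (SC-Leu) and selection (SC-Leu-His + 0.5 mM 3-AT) plates were PCR-amplified and Illumina-sequenced after four days of growth. The cells were strain YBZ-1 with a LexA–MS2 coat fusion and a HIS3 reporter, co-expressing Pumilio-1 PUF domain libraries and matching RNA elements from a centromeric plasmid. The interaction score is the log change in variant frequency from input to selection, taken in log2 with a pseudocount of 1 for absent variants.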

The next experiment concerns the target PUM1 PUF domain R7-GVN (Homo sapiens, UniProt Q14671 828-1176, S1079G;N1080V;E1083N). The gist of the method: as §1
The target of another experiment is T1, PUM1 PUF domain R6-HYS (Homo sapiens, UniProt Q14671 828-1176, N1043H;Q1047S).
T1 sequence: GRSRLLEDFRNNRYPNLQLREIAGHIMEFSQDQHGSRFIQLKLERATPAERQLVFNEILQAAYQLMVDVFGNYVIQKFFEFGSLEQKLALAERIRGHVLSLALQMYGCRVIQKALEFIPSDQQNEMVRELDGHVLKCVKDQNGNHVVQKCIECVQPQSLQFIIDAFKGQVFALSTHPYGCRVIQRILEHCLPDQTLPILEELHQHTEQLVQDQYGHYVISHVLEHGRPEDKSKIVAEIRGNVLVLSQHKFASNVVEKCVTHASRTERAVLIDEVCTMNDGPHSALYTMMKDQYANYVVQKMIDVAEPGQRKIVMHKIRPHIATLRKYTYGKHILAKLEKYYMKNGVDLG
The procedure, abridged: as §1

The target in a further experiment is PUM1 PUF domain R5-KNC (Homo sapiens, UniProt Q14671 828-1176, C1007K;R1008N;Q1011C). The gist of the method: as §1
Another experiment deals with PUM1 PUF domain R5-RCR (Homo sapiens, UniProt Q14671 828-1176, C1007R;R1008C;Q1011R). The procedure, abridged: as §1
The target of the next experiment is PUM1 PUF domain R7-KFF (Homo sapiens, UniProt Q14671 828-1176, S1079K;N1080F;E1083F). The gist of the method:
as §1

The target of another experiment is T2, PUM1 PUF domain R6-RWT (Homo sapiens, UniProt Q14671 828-1176, N1043R;Y1044W;Q1047T).
T2 sequence: T1 sequence with H216R, Y217W, S220T
The procedure, abridged:
as §1

Where a chain is given by its changes, count along the chain named.

In the case of “GGCUAGAACUAGUGGAUCCCCCGGCGCCCGGCGGCUCGAGCCCGGGUAAGUGUAAAUUGUCUGCAUGCCGCCGGGCGCCAUGCCUGCAGGUCGACUCUAGAAAACAUG”, the binding signal with PUM1 PUF domain R1-RHV was 2.89 log2 enrichment (interaction score).
On to “GGCUAGAACUAGUGGAUCCCCCGGCGCCCGGCGGCUCGAGCCCGGGUAAGUGUAAAUCGUCUGCAUGCCGCCGGGCGCCAUGCCUGCAGGUCGACUCUAGAAAACAUG”, for which, in the experiment with PUM1 PUF domain R1-RHV, the binding signal was 1.47 log2 enrichment (interaction score).
On to “GGCUAGAACUAGUGGAUCCCCCGGCGCCCGGCGGCUCGAGCCCGGGUAAGUUUAAAUAGUCUGCAUGCCGCCGGGCGCCAUGCCUGCAGGUCGACUCUAGAAAACAUG”, for which the binding signal with PUM1 PUF domain R7-GVN was 3.93 log2 enrichment (interaction score).
In the case of “GGCUAGAACUAGUGGAUCCCCCGGCGCCCGGCGGCUCGAGCCCGGGUAAGUGUAAAUAGUCUGCAUGCCGCCGGGCGCCAUGCCUGCAGGUCGACUCUAGAAAACAUG”, in the experiment with PUM1 PUF domain R6-HYS, the binding signal was 3.52 log2 enrichment (interaction score).
With “GGCUAGAACUAGUGGAUCCCCCGGCGCCCGGCGGCUCGAGCCCGGGUAAGUGUUAAUAGUCUGCAUGCCGCCGGGCGCCAUGCCUGCAGGUCGACUCUAGAAAACAUG”, the binding signal in the experiment with PUM1 PUF domain R5-KNC was 4.22 log2 enrichment (interaction score); in the experiment with PUM1 PUF domain R5-RCR, 2.8 log2 enrichment (interaction score).
For “GGCUAGAACUAGUGGAUCCCCCGGCGCCCGGCGGCUCGAGCCCGGGUAAGUGUCAAUAGUCUGCAUGCCGCCGGGCGCCAUGCCUGCAGGUCGACUCUAGAAAACAUG”, the binding signal in the experiment with PUM1 PUF domain R5-RCR was 3.99 log2 enrichment (interaction score).
As to “GGCUAGAACUAGUGGAUCCCCCGGCGCCCGGCGGCUCGAGCCCGGGUAAGUAUAAAUAGUCUGCAUGCCGCCGGGCGCCAUGCCUGCAGGUCGACUCUAGAAAACAUG”, the binding signal with PUM1 PUF domain R7-KFF is 3.16 log2 enrichment (interaction score).
On the same count and under the same terms, as for “GGCUAGAACUAGUGGAUCCCCCGGCGCCCGGCGGCUCGAGCCCGGGUAAGUCUAAAUAGUCUGCAUGCCGCCGGGCGCCAUGCCUGCAGGUCGACUCUAGAAAACAUG”, the figure is 2.82 log2 enrichment (interaction score).
In the case of “GGCUAGAACUAGUGGAUCCCCCGGCGCCCGGCGGCUCGAGCCCGGGUAAGUGAAAAUAGUCUGCAUGCCGCCGGGCGCCAUGCCUGCAGGUCGACUCUAGAAAACAUG”, the binding signal in the experiment with PUM1 PUF domain R6-RWT is 3.03 log2 enrichment (interaction score).
